# Bioassay records from PubChem BioAssay.
# Rows were chosen to be rich in hits. Some 4.1% of all compounds tested hit in one or more screens of this group.
# TROY signal inh – inhibitors of TROY-driven NF-kB signaling, primary screen, Q293 LMP1-TROYcd cells, NF-kB luciferase, uHTS; inhibition, % at 10 µM; Q293 LMP1-TROYcd NF-kB luciferase reporter, 4 h; AID 1347056, 2019; 0.98% of 360,000 active;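 active = compounds whose plate-normalised and pattern-corrected inhibition of the luciferase reporter signal at the single screening dose is 50% or more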
# TRPM1 prom inh – inhibitors of MITF-dependent TRPM1 promoter reporter, primary screen, cell-based, SK-MEL-5, single point, luciferase. SK-MEL-5 TRPM1 promoter luciferase, 24 h. inhibition, % at 12.5 µM. 0.83% of 330,000 active. AID 488899, 2010;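 active = mean inhibition across replicates of 60% or more, whatever share of single replicates reaches that level; inconclusive = some that reach 60%, reason not given; inactive = mean inhibition across replicates below 60%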
# Peg3 prom inh – Peg3 promoter-driven luciferase inhibitors, primary screen, cell-based, HeLa, luciferase luminescence. HeLa PEG-Prom luciferase reporter, overnight. inhibition, % at 20 µM. 1.7% of 360,000 active. AID 588405, 2011;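 active = inhibition of at least 50% at 20 µM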
# Shn3 3UTR inh – reduction of Shn3 3'UTR firefly luciferase signal, primary screen, Schnurri-3 inhibitor project, cell-based, Clone20 osteoblasts, set 2; Clone20 osteoblast Shn3 3'UTR firefly luciferase, 24 h; 0.52% of 360,000 active; inhibition, % at 12.5 µM;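 active = mean inhibition of at least 75% with every replicate also reaching 75%; inconclusive = mean inhibition at least 75% but some replicate below; inactive = mean inhibition below 75%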
# TWEAK-Fn14 inh – inhibitors of TWEAK-Fn14 signaling, primary screen, luciferase reporter cells, uHTS; inhibition, % at 10 µM; AID 1159606, 2016; TWEAK-stimulated Fn14 reporter cells, luciferase luminescence, 8 h; 2% of 360,000 active; in the data active = inhibition above about 50%
# EBV LMP1 NFkB – EBV LMP1-driven NF-kappaB luciferase reporter inhibitors, primary screen, cell-based, luminescence, single point | LMP1-induced NF-kappaB luciferase reporter cells | inhibition, % at 12.5 µM | 0.69% of 350,000 active; in the data active = inhibition above about 41%; inconclusive = no clear call, values can overlap the other calls
# Hits are given with their value; . = inactive; ? = inconclusive; / = not tested or not shown.
SMILES,TROY signal inh,TRPM1 prom inh,Peg3 prom inh,Shn3 3UTR inh,TWEAK-Fn14 inh,EBV LMP1 NFkB
COCCCN=C1NN=C(c2cc(C)n(Cc3ccccc3Cl)c2C)CS1,.,.,.,.,.,.
Cc1ccc(-n2ccc(=O)c(C(=O)Nc3ccc(S(=O)(=O)N4CCOCC4)cc3)n2)cc1,.,.,.,.,.,45
Cc1cc(Cl)ccc1N(CC(=O)N=Nc1c(O)[nH]c2ccccc12)S(C)(=O)=O,.,.,.,.,.,.
CC(/C=C(\NC(=O)c1ccccc1)C(=O)N=Nc1c(O)[nH]c2ccc(C)cc12)=C\c1ccccc1,.,.,53,.,.,.
Cc1nn(C2CCS(=O)(=O)C2)c(C)c1CN(C)C(=O)c1ccc(S(=O)(=O)N(C)C)cc1 (stereo unspecified),.,.,.,.,.,.
O=C1c2cccc3c([N+](=O)[O-])ccc(c23)C(=O)N1c1ccccn1,.,.,94,.,.,55
COc1cc(NS(=O)(=O)c2ccc(NC(=S)NC(=O)c3ccc(F)c(F)c3)cc2)nc(OC)n1,.,.,.,.,.,.
COc1cccc(C(=O)N2CCCc3ccccc32)c1OC,.,/,.,.,.,.
COc1ccc(CN2C[C@H]3CCCN3c3cc(Br)ccc3S2(=O)=O)cc1,.,.,.,.,.,.
CC(=O)c1cccc(NC(=O)c2cc(-c3cccs3)on2)c1,.,.,.,.,.,.
CN(C)CCCn1c(N)c(C#N)c2nc3ccccc3nc21,.,.,.,.,55,.
CN(C(=O)COC(=O)/C=C/c1cn(-c2ccccc2)nc1-c1ccc2c(c1)OCCO2)C1CCS(=O)(=O)C1 (stereo unspecified),.,.,.,.,.,.
CCCn1c(C)cc(C(=O)COC(=O)c2ccc[nH]c2=O)c1C,72,.,.,.,80,48
CCOC(=O)c1ccc(N2C(=O)C=CC2=O)cc1,.,.,103,88,.,67
O=C1C(=Cc2cn(-c3ccccc3)nc2-c2ccc(OCc3ccc(Cl)cc3)cc2)SC(=S)N1CCS(=O)(=O)O,.,/,.,.,62,/
CCOC(=O)c1ccc(NC(=O)c2c(NC(=O)CCC(=O)O)sc3c2CCCCC3)cc1,.,.,.,.,74,.
COc1cccc(C(NC(C)=O)c2nc(-c3cccnc3)cs2)c1 (stereo unspecified),.,/,.,.,.,/
COc1ccc(-c2ccc3c(c2)S(=O)(=O)c2cccc(C(=O)NCCOc4ccccc4Cl)c2C3=O)cc1OC,54.0,69.4,87.1,.,.,.
CCCN1CCN(CCCNC(=O)c2ccc(NC(=O)C3=C(C)OCCS3)cc2)CC1,.,.,.,.,.,.
COc1cccc(NC(=O)C2(C)CCN2CC2CCCCC2)c1 (stereo unspecified),.,/,.,.,.,/
CCCc1cc2c(OC(=O)CC)c(-c3ccc(C(=O)OCC)o3)c(=O)oc2cc1OC,.,.,.,.,.,.
CC(=O)C1=CCC(c2ccccc2)N(S(C)(=O)=O)C1 (stereo unspecified),.,/,.,.,.,/
COc1ccc(C(=O)/C=C/C(=O)N(CC(=O)NC2CCCCC2)Cc2ccccc2OC)c(O)c1,91,103,104,.,91,.
O=C1OCc2cc(NC(=O)C3COc4ccccc4O3)ccc21 (stereo unspecified),.,.,.,.,.,.
Cc1ccc(N=Cc2ccccc2O)cc1Cl,.,.,.,.,59,.
SMILES,TROY signal inh,TRPM1 prom inh,Peg3 prom inh,Shn3 3UTR inh,TWEAK-Fn14 inh,EBV LMP1 NFkB
O=C(NCC(=O)N1CCN(S(=O)(=O)c2cccs2)CC1)c1ccc(Cl)cc1,.,.,.,.,.,.
CC(C)(C)OC(=O)NCc1ccc(CNC(=O)c2[nH]cnc2C(=O)NCC(=O)OCc2ccccc2)cc1,.,.,52.2,.,.,.
Cc1ccc2nc(-c3ccc(NC(=O)COC(=O)c4ccco4)cc3)sc2c1,.,.,.,.,52,.
COc1ccc2sc(NC(=O)c3ccco3)nc2c1,.,.,.,.,70,.
O=C(Nc1ccc(S(=O)(=O)N2CCOCC2)cc1)c1ccc([N+](=O)[O-])o1,.,.,101,.,.,.
Cc1cccc(N2N=C(C(=O)Nc3nc(C)cs3)CCC2=O)c1,.,.,.,.,.,.
Nc1nc(Nc2ccccc2)nc(NCc2ccco2)c1[N+](=O)[O-],.,.,.,.,.,.
COc1ccccc1CNc1nc(NCc2ccccc2)nc2ccsc12,50,/,.,.,.,/
COc1cccc(/C=N/n2cnc3cc(C)c(C)cc32)c1OC,.,.,.,.,.,.
CCOC(=O)c1c2c(n(-c3ccc(OC)cc3)c1C)C(=O)C(=O)c1ccccc1-2,61,94,102,97,107,87
CC(C)(C)OC(=O)N1CCC(NC(=O)c2[nH]cnc2C(=O)Nc2ccccc2)CC1,.,.,52.0,.,.,.
COC(=O)c1ccc(N2CCN(CC(=O)c3ccc(-c4ccccc4)cc3)CC2)c([N+](=O)[O-])c1,.,.,.,.,.,.
COc1ccc(N=C2S/C(=C\c3ccc(N4CCOCC4)o3)C(=O)N2CCc2c[nH]c3ccccc23)cc1,.,.,101,95,97,.
CC(=O)Nc1ccc(S(=O)(=O)NCCC(=O)N2CCc3ccccc32)cc1,.,.,.,.,.,.
Cn1nc(C(=O)Nc2ccc(S(=O)(=O)N3CCCCC3)cc2)ccc1=O,.,.,.,.,104,.
CCOC(=O)c1cnc2ccc(OC)cc2c1NCc1ccccc1,.,.,.,.,.,.
COC(=O)C1CSC(C(=O)OC)N1C(=O)CN1CCN(c2ccc(OC)cc2)CC1 (stereo unspecified),.,.,.,.,.,.
COc1ccc(Nc2cc(C)nc3ccc(OC)cc23)cc1,.,.,.,.,.,.
CCc1ccc(NC(=O)Cn2cnc3c(=O)n(C)c(=O)n(C)c32)cc1,.,.,.,.,.,.
Cc1ccc(NC(=O)NCc2ccc3c(c2)OCO3)cc1,.,.,.,.,.,.
Cc1cc2c(cc1C)CSC(c1ccccc1O)SC2,.,.,.,.,.,.
O=C(Nc1cccc(Cl)c1N1CCCC1)c1cccc(-c2cc3ccccc3oc2=O)c1,.,.,.,.,.,.
C=CCn1c(SCC(=O)c2cccs2)nc2sc(CC)cc2c1=O,.,.,.,.,79,.
COc1ccc(S(=O)(=O)Nc2ccccn2)cc1,.,.,.,.,.,.
CCOC(=O)c1ccc(N2C(=O)CC(Sc3nnc(C)s3)C2=O)cc1 (stereo unspecified),/,.,.,.,69,.
Cc1cccc(N2CCN(C(=O)C3CCC(=O)N(C4CC4)C3)CC2)c1C (stereo unspecified),.,.,.,.,.,.
CCOc1cccc(/C=C/c2ccc3cccc(O)c3n2)c1O,.,.,97,.,.,.
COc1ccc(/C=C2/SC(=S)N(CCC(=O)O)C2=O)cc1,.,61,.,.,85,.
